Compound activity: PubChem, National Center for Advancing Translational Sciences (NCATS)
Sampled rows, rich in hits. Any-hit rate of the full collection: about 8%.
HT1080 IDH1KD tx: HT-1080 IDH1 knockdown cell toxicity (counter line); hit rate 2% among 360,000; HT-1080 IDH1 knockdown viability, ATP luminescence, 48 h; Potency, µM (titrated, usually from 46.1 µM), for inactives: at the highest dose activity, negative = toxicity, actives largely listed as cytotoxic;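 also: 0% = DMSO wells and -100% = cell-free medium wells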
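Viability of IDH1-knockdown HT-1080 fibrosarcoma cells was assessed by CellTiter-Glo after 48 h at 37 °C with titrated compound; concentration-effect curves were classified by fit quality and response size.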
MCF10A rerep: inducers of DNA re-replication in MCF 10A breast cells; MCF 10A DNA re-replication, Hoechst nuclear intensity, 48 h; Potency, µM (top dose mostly 46.1 µM), for inactives: at the highest dose activity, positive = re-replication, hits mostly activators; hit rate 2.9% among 350,000; AID 624296; also: % of control where 0% means no effect; nearly all actives have a fitted effect of over 50% in size
HT1080-NT tox: kills 2HG-producing HT-1080-NT fibrosarcoma cells. HT-1080-NT fibrosarcoma viability, CellTiter-Glo ATP luminescence, 48 h. Potency, µM (doses to about 46.1 µM), without a hit: top-dose activity, negative = less viability, most hits filed as cytotoxic. hit rate 1.6% among 360,000. AID 686970;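 also: NT is the 2HG producing partner of a matched IDH1 knockdown line; 0% = DMSO-treated cells and -100% = media-only wells without cells; nearly all actives have a fitted effect of over 55% in size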
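Viability by CellTiter-Glo luminescence after 48 h compound exposure at 37C of HT-1080-NT cells (750/well, RPMI, 5% FBS). % activity scaled between DMSO wells and medium-only wells, then curve-fitted and categorized by curve class.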
KB-3-1 tox: kills parental KB-3-1 adenocarcinoma cells. AID 1347075. hit rate 1.4% among 400,000. KB-3-1 viability, CellTiter-Glo ATP luminescence, 72 h. Potency, µM (series often up to 46.1 µM), actives largely listed as cytotoxic; also: % is scaled to controls: 0 for no effect and ±100 for the full control effect; nearly all actives have a fitted effect of over 60% in size
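72 h, 37 °C compound treatment of KB-3-1 parental cells; CellTiter-Glo added, 10 min, luminescence read. Data corrected against DMSO-only plates and normalized before curve fitting.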
KB-V1 cytotox: KB-V1 MDR subline cytotoxicity | hit rate 3.4% among 400,000 | KB-V1 MDR cells viability, CellTiter-Glo, 72 h | Potency, µM (doses to about 46.1 µM), most hits filed as cytotoxic; also: % is scaled to controls: 0 for no effect and ±100 for the full control effect; nearly all actives have a fitted effect of over 60% in size
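Compound-treated KB-V1 multidrug-resistant cells, 72 h, 37 degrees C; viability by CellTiter-Glo. Fitted qHTS curves give the values.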
SW480 rerep: DNA re-replication induction in SW480 cells. SW480 DNA re-replication, Hoechst DNA content imaging, 48 h. Potency, µM (highest dose often 46.1 µM), for the others: top-dose re-replication activation, usual class: activators. hit rate 1.8% among 340,000; also: % of control where 0% means no effect; nearly all actives have a fitted effect of over 55% in size
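Readout is total intensity of Hoechst-stained nuclei, excited at 405 nm and collected at 500-530 nm. Compound treatment lasted 48 hr at 37 C in 5% CO2 before staining.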
* = called active by the depositor; i = inactive; ? = inconclusive; nt = no result given; ! = not confirmed by another sample. Calls follow the shape of the dose curve; as a rule, active = well fitted curve in the direction sought with a large enough effect; inconclusive = small, poorly fitted or top-dose-only effect, or another doubt; inactive = no such curve, though single readings can be large; an effect the other way counts as inactive or inconclusive. Potency is read from the fitted curve at half-maximal effect.

SMILES | HT1080 IDH1KD tx | MCF10A rerep | HT1080-NT tox | KB-3-1 tox | KB-V1 cytotox | SW480 rerep
C=CCN(C(=O)CSc1nc2ccsc2c(=O)n1Cc1ccc(C(=O)O)cc1)c1ccccc1 | -6% | nt | -1% | i | i | nt
COc1cccc(C(=O)NCCS(=O)(=O)N(C)C2CCCCC2)c1 | 16% | -4% | 4% | i | 12µM* | -4%
COc1ccc(CC(=O)N(Cc2ccccc2)c2cccc(C)c2)cc1OC | -8% | 5% | 3% | i | ? | -6%
CC(=O)COc1ccc2c3c(c(=O)oc2c1)CCCC3 | 5% | -1% | 16% | i | 12µM* | -4%
CC(C)c1ccc(NC(=O)CN(C)S(=O)(=O)c2ccc3c(c2)n(C)c(=O)c(=O)n3C)cc1 | nt | nt | nt | i | i | nt
Cc1nc2ccccc2c(=O)n1NCc1cc(Br)cs1 | 6% | 23µM* | 1% | i | i | ?
Cc1ccc2nc(Cl)c(/C=N/Nc3ccc(C(=O)O)cc3)cc2c1 | -6% | 16µM* | -3% | i | i | ?
CCN(CC)C(=S)NC(=O)Cc1ccccc1 | 8% | -3% | 10% | i | i | 5%
C=CCc1ccc(OCCCN2CCCC(C)C2)c(OC)c1 (stereo not given) | -13% | 16% | 5% | i | ? | ?
COc1ccc(-c2cc3nccc(-c4cc(Cl)c(C)cc4O)n3n2)cc1 | nt | nt | nt | i | i | nt
COc1cc2c(cc1OC)C(C)N(CC(=O)Nc1ccc(C)c(S(=O)(=O)N3CCOCC3)c1)CC2 (stereo not given) | ? | -3% | 16µM* | i | i | -9%
Nc1c(C(=O)N2CCOCC2)sc2nc(N3CCOCC3)c3c(c12)CCCC3 | -1% | 15% | 9% | i | i | -11%
CC(=O)c1ccc(N2CCN(C(=O)c3cc4cc5cc(C)ccc5nc4s3)CC2)cc1 | nt | nt | nt | i | i | nt
C=C[C@@H]1c2cc(C)ccc2N(S(=O)(=O)c2ccc(C)cc2)[C@H](c2ccc(OC(C)=O)cc2)C1(C#N)C#N | 6.5µM* | 3.3µM* | 7.3µM* | 6.5µM*! | 7.3µM* | 21%
Oc1cccc(Nc2nc(NCC3CCCO3)c3ccccc3n2)c1 (stereo not given) | -23% | 15µM* | ? | ? | 18µM* | 6%
Cc1ccc(-n2cc(CN3CCN(Cc4nccn4C)CC3)c(-c3cccc(C)c3)n2)cc1 | ? | 6% | -19% | ? | i | 17%
CCOC(=O)c1sc2ccc(S(=O)(=O)N3CCCCC3)cc2c1N | ? | ? | ? | 23µM* | ? | 26µM*
O=C(/C=C/c1ccc([N+](=O)[O-])cc1)Nc1ncc([N+](=O)[O-])s1 | ? | ? | ? | ? | 8.2µM* | ?
COc1ccc(-c2nn(C)c3sc(C(=O)Nc4cccc(F)c4)cc23)cc1OC | nt | nt | nt | i | ? | nt
CCc1cccc(C)c1NC(=O)CSc1nnc(-c2cc3cc(Br)ccc3o2)n1CC | -22% | ? | -6% | ? | 21µM* | ?
Cc1cc(N2CCN(c3ccccc3Cl)CC2)n2cc(-c3ccccc3)nc2n1 | ? | ? | -28% | ? | 16µM* | -1%
Cc1cccc(Cn2c(NC3CCCC3)nc3c2c(=O)[nH]c(=O)n3C)c1 | -8% | nt | -5% | i | i | nt
